# The supplement of paper PMC12669032
# Unmarked numbers belong to inactive results.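 How the source made its calls: active = AUC reduced over 20% with Padj below 0.05 in at least 2 of 3 replicates; inactive = otherwise.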
# What was measured:
# Assay in all cases: growth AUC relative to DMSO control (median of replicates) (fraction); higher = more growth (less inhibition), active = hit call of the paper
# Conditions in all cases: 20 µM; 24 h
# Coprococcus comes = tested on: Coprococcus comes
# Outline: (§1)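 Gut bacterial monocultures in mGAM were treated with 20 µM compound (1% DMSO) and grown anaerobically at 37 °C in round-bottom 96-well plates from OD600 0.05. OD600 was read hourly for 24 h, with the minimum OD set to 0. Area under the growth curve was normalised to the plate median of solvent-only wells, or to row and column medians on the industrial chemical plate. Each value is the median of three biological replicates, each grown on a separate day.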
# Escherichia coli ED1a = tested on: Escherichia coli ED1a
# Outline: as §1
# Escherichia coli IAI1 = tested on: Escherichia coli IAI1
# Outline: as §1
# Eubacterium rectale = tested on: Eubacterium rectale
# Outline: as §1
# [1] = tested on: Fusobacterium nucleatum subsp. animalis
# Outline: as §1
# Lactobacillus gasseri = tested on: Lactobacillus gasseri
# Outline: as §1
# Lactobacillus paracasei = tested on: Lactobacillus paracasei
# Outline: as §1
# Odoribacter splanchnicus = tested on: Odoribacter splanchnicus
# Outline: as §1
# [2] = tested on: Parabacteroides distasonis
# Outline: as §1
# Parabacteroides merdae = tested on: Parabacteroides merdae
# Outline: as §1
# Roseburia intestinalis = tested on: Roseburia intestinalis
# Outline: as §1
# Streptococcus salivarius = tested on: Streptococcus salivarius
# Outline: as §1
SMILES,growth AUC (Coprococcus comes),growth AUC (Escherichia coli ED1a),growth AUC (Escherichia coli IAI1),growth AUC (Eubacterium rectale),growth AUC [1],growth AUC (Lactobacillus gasseri),growth AUC (Lactobacillus paracasei),growth AUC (Odoribacter splanchnicus),growth AUC [2],growth AUC (Parabacteroides merdae),growth AUC (Roseburia intestinalis),growth AUC (Streptococcus salivarius)
CCOC(=O)c1ccccc1S(=O)(=O)NC(=O)Nc1nc(Cl)cc(OC)n1,0.988,1.03,1.02,1.05,1.07,0.969,1.05,1.1,1.07,1.04,1.01,0.972
CC(C)N(C)S(=O)(=O)NC(=O)c1cc(-n2c(=O)cc(C(F)(F)F)n(C)c2=O)c(F)cc1Cl,1.03,1.02,1,1.01,0.98,1.02,1.04,0.99,1.08,1,1.03,0.998
O.[Br-].[Br-].c1cc[n+]2c(c1)-c1cccc[n+]1CC2,0.988,1.03,0.95,1.21,0.996,1.11,1.01,0.937,0.781 (active),0.967,1.04,1.01
CC1(C)C(/C=C(\Cl)c2ccc(Cl)cc2)C1C(=O)OC(C#N)c1ccc(F)c(Oc2ccccc2)c1 (stereo unspecified),0.968,0.986,1.01,0.864,1.02,1.04,0.913,1.03,1,1,1.07,1.03
OC(Cc1ccccc1Cl)(Cn1[nH]cnc1=S)C1(Cl)CC1 (stereo unspecified),0.932,1.02,1.04,0.897,1.02,1.01,1.04,0.825,0.916,0.894,0.978,0.959
CCOP(=S)(OCC)Oc1nc(Cl)n(C(C)C)n1,0.986,1,0.999,0.886,1.16,0.952,0.954,0.991,0.917,0.974,1.02,1
C#CCN1CC(=O)N(COC(=O)C2C(C=C(C)C)C2(C)C)C1=O (mixture of isomers),0.982,0.991,0.968,0.805,0.945,0.994,0.997,0.958,0.996,0.927,1.04,0.943
C[C@@H](Oc1ccc(Oc2cnc3cc(Cl)ccc3n2)cc1)C(=O)O,1.05,1.02,1,0.987,1.08,0.997,1.04,0.97,0.983,1.03,1.04,1.01
O=S(=O)(c1ccc(O)cc1)c1ccc(O)cc1,0.974,1.05,1.02,0.972,0.977,0.963,0.953,0.914,0.878,0.974,1,1.04
OCC(O)CCl (stereo unspecified),0.999,0.947,1,1,0.987,0.993,0.978,1.01,1.02,0.991,1.02,1
CCCN(CCOc1c(Cl)cc(Cl)cc1Cl)C(=O)n1ccnc1,0.487 (active),1.01,1.01,0.591 (active),1,1.11,1.17,0.94,0.871,0.843,0.8,0.984
CCOc1cc(Oc2ccc(C(F)(F)F)cc2Cl)ccc1[N+](=O)[O-],0.602 (active),1.01,0.979,0.989,1.09,0.939,0.955,1.08,1.01,0.954,0.884,0.976
CCOP(=O)(OCC)OP(=O)(OCC)OCC,0.976,0.982,1.02,1.19,1.02,0.954,0.961,0.986,0.946,0.919,0.969,1.03
Oc1ccccc1Cl,0.975,1.01,1.01,0.921,0.994,1.05,0.883,0.906,0.995,1,0.965,1.01
Nc1nc(N)nc(Cl)n1,1.02,1.04,1.01,0.971,1.08,1.02,0.991,1,1.01,1.02,1.05,1.03
Nc1c(Cl)cc([N+](=O)[O-])cc1Cl,1.01,0.951,0.962,1.08,0.898,0.923,1.1,1.03,0.933,0.93,0.925,0.956
O=c1c2cc(F)ccc2nc(-n2cncn2)n1-c1ccc(Cl)cc1Cl,0.999,0.987,0.99,0.963,0.976,1.05,0.634,0.977,1.02,0.93,0.975,1.02
Cc1cc(Cl)ccc1OCC(=O)O,1.02,1.02,1,0.984,1.07,1.05,1.04,1.05,1.01,1.04,1.02,0.983
CCNc1nc(NC(C)C)nc(SC)n1,1.01,0.974,0.989,1,1.13,0.987,0.992,0.999,1.01,1.04,1.02,0.973
COP(=O)(OC)Oc1ccc(S(C)=O)c(C)c1 (stereo unspecified),1.01,0.962,0.987,0.797,0.911,1.13,0.975,1.02,1.01,0.978,1.01,1.01
C#CCOS(=O)OC1CCCCC1Oc1ccc(C(C)(C)C)cc1 (mixture of isomers),1.02,1.03,0.968,1,1.05,0.928,0.987,0.946,0.964,0.933,0.956,1.03
CCCOCC(=Nc1ccc(Cl)cc1C(F)(F)F)n1ccnc1,0.505 (active),0.994,0.995,0.382 (active),1.11,0.894,0.938,0.932,0.746 (active),0.894,0.805,0.982
O=C(O)c1cc(Cl)ccc1Cl,0.994,0.97,0.984,1.02,0.994,0.869,0.934,1.08,0.978,0.96,0.993,1.01
